The whole screen tested about 350,000 compounds, of which about 260 (0.074%) were called active. Inconclusive results (about 8%) are left out. This is one part of a sample in which actives are shown more often than they occur. Calls follow the shape of the dose curve; as a rule, active = well fitted inhibition curve with a large enough effect; inconclusive = small, poorly fitted or top-dose-only effect; inactive = no such curve, though single readings can be large or run the other way.
What follows are molecules tested against Ferritin light chain (Equus caballus) (UniProt P02791) (assay: qHTS Assay for Identification of Novel General Anesthetics). Conditions: apoferritin/1-aminoanthracene competitive binding, fluorescence; series mostly up to 77.5 µM; activity change, negative = displacement: at the top concentration.
From the text: Source: NIH Chemical Genomics Center [NCGC]
Assay Submitter: Roderic Eckenhoff, University of Pennsylvania
Screening Center PI: Christopher P. Austin, NIH
Probe Development: NIH Chemical Genomics Center [NCGC]
Anesthetic development has remained a largely empirical process. There are growing concerns about the cognitive effects of known general anesthetics and acceleration of the onset of neurodegenerative disease. The compounds' toxicity and multiple specific binding targets in the mammalian brain [4] has made them less attractive as drug leads. In this assay, a GABAergic mimetic model system, apoferritin and a profluorescent 1-aminoanthracene ligand (1-AMA), was used to construct a competitive binding assay for identification of novel general anesthetics. The assay was validated for 1-AMA using other known anesthetics, such as isoflurane (CID:3763) and propofol (CID: 4943), [6].
[1] S.L. Bianchi, T. Tran, C. Liu, S. Lin, Y. Li, J.M. Keller, R.G. Eckenhoff, and M.F. Eckenhoff, Brain and behavior changes in 12-month-old Tg2576 and nontransgenic mice exposed to anesthetics. Neurobiol Aging 29 (2008) 1002-10.
[2] Z. Xie, Y. Dong, U. Maeda, R.D. Moir, W. Xia, D.J. Culley, G. Crosby, and R.E. Tanzi, The inhalation anesthetic isoflurane induces a vicious cycle of apoptosis and amyloid beta-protein accumulation. J Neurosci 27 (2007) 1247-54.
[3] P. Honegger, and J.M. Matthieu, Selective toxicity of the general anesthetic propofol for GABAergic neurons in rat brain cell cultures.
[4] M.F. Eckenhoff, K. Chan, and R.G. Eckenhoff, Multiple specific binding targets for inhaled anesthetics in the mammalian brain. J Pharmacol Exp Ther 300 (2002) 172-9.
[5] C.A. Butts, J. Xi, G. Brannigan, A.A. Saad, S.P. Venkatachalan, R.A. Pearce, M.L. Klein, R.G. Eckenhoff, and I.J. Dmochowski, Identification of a fluorescent general anesthetic, 1-aminoanthracene. Proc Natl Acad Sci U S A 106 (2009) 6501-6.
[6] W.A. Lea, J. Xi, A. Jadhav, L. Lu, C.P. Austin, A. Simeonov, and R.G. Eckenhoff, A high-throughput approach for identification of novel general anesthetics. PLoS One 4 (2009) e7150.
Three uL of reagents (free 1-AMA (50% saturated solution of 1-aminoanthracene
in PBS) in columns 3, 4 as negative control and 1-AMA/apoferritin mixture (10 uM horse-spleen apoferritin in 50% saturated 1-aminoanthracene in PBS) in columns 1, 2, 5-48) was dispensed into 1536-well Greiner black assay plates. Compounds (23 nL) were transferred via Kalypsys pintool equipped with 1,536-pin array (10 nL slotted pins, V&P Scientific, San Diego, CA). Titration of the positive control, propofol, were delivered via pin transfer from separate control plates to the 2nd column of each assay plate. The starting concentration of the control, dissolved in DMSO, was at 160 mM, followed by two-fold dilution points in duplicate, for a total of 16 concentrations. The plates were incubated for 10 min at room temperature, and then read on an EnVision HTS multilabel reader (Perkin-Elmer, Waltham, MA) (end point read, 3 min/plate) using Fura2 BFP excitation filter (380 nm, bandwidth 10 nm) and fluorescein emission filter (535 nm, bandwidth 25 nm) set. A LANCE/DELFIA dichroic mirror with a cutoff wavelength at 400 nm was used to maximize signal accuracy and strength. […] Activity was computed as the normalized fluorescence response relative to free 1-AMA and 1-AMA/apoferritin complex values. […]
% is scaled to controls: 0 for no effect and ±100 for the full control effect; potency is read from the fitted curve at half-maximal effect.
Also: nearly all actives have a fitted effect of over 20% in size.

Sequence of Ferritin light chain (Equus caballus) (P02791 2-175 limits assumed): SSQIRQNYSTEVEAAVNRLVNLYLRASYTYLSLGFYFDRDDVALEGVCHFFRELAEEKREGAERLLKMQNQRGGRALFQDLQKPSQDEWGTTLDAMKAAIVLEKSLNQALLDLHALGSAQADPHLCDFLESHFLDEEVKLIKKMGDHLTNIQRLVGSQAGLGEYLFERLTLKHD

Compound	Potency	activity change, negative = displacement
N[C@@H](Cc1c[nH]c2ccccc12)c1nnc(SCc2c(F)cccc2Cl)o1	28.2 µM (active)	
CCOCCCNC(=O)c1c(NC(=O)c2nc(SC)ncc2Cl)sc2c1CCCC2		173% (inactive)
CCc1ccccc1NC(=O)c1sc2nc3c(cc2c1N)CN(Cc1ccccc1)CC3		62.1% (inactive)
C[C@H]1C/C=C/[C@@H]2[C@@H]3O[C@]3(C)[C@@H](C)[C@H]3[C@H](Cc4ccccc4)NC(=O)[C@]32OC(=O)O/C=C/[C@](C)(O)C1=O		-9.63% (inactive)
COC(=O)c1ccccc1NC(=O)c1cc(-c2ccccc2O)no1		164% (inactive)
